According to PubChem BioAssay AID1839 (Johns Hopkins Ion Channel Center, 2009):
Screen size: about 2,400 compounds; about 220 (9.2%) were called active. What follows is part of a selection rich in actives, with near analogues and random picks from the rest. A number with no mark means an inactive call.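 How the source made its calls: active means signal change above the mean of dofetilide-free buffer controls plus 3 SD, so a positive margin; inactive means the rest.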

Test: nonspecific flux effects in parental CHO-K1, confirmation, counter-screen for hERG block protection project, cell-based, CHO-K1 parental line, FluxOR thallium flux (AID 1839);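 further: compounds applied alone with no dofetilide to cells lacking hERG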
Settings: CHO-K1 parental cells, FluxOR thallium flux fluorescence; at 10 µM

SMILES | signal change vs control minus 3*SD hit threshold (margin above threshold, higher = more increase)
CCN(CC)C(=S)NC(=O)c1ccc(OC)c(Br)c1 | -18.8%
Fc1cccc2sc(Nc3nnc(-c4ccco4)o3)nc12 | -13.8%
CCn1c(=S)[nH]c2sc3c(c2c1=O)CCCC3 | 8.5% (active)
CCNC(=S)Nc1scc(-c2ccccc2)c1C(=O)OCC | -20.8%
Cc1cccc(OCC(=O)NC2CCCc3ccccc32)c1C (stereo unspecified) | -39.9%
O=C(CSc1nc2cc(Cl)ccc2s1)c1cc2ccccc2o1 | -23%
CCOc1ccc2nc(N3C(=O)/C(=C/c4ccccc4)NC3=S)sc2c1 | -18.8%
O=c1cc(-c2ccccc2)nc2c(-c3ccccc3)c(C(F)(F)F)[nH]n12 | 8.1% (active)
CCCOc1ccc(C(=O)NNC(=S)NC(=O)c2ccccc2)cc1 | -44.9%
O=C(Nc1nnc(-c2ccc3c(c2)CCCC3)o1)C1COc2ccccc2O1 (stereo unspecified) | -35%
CCCCCC/C(C)=C1/SC(=S)NC1=O | 39.1% (active)
Cc1nn(-c2cccc(C(F)(F)F)c2)c(Cl)c1/C=N/Nc1cccc(C(=O)O)c1 | -28.4%
COCC1CCCN(C(=O)c2ccc3oc(C(C)C)nc3c2)C1 (stereo unspecified) | -17.8%
COc1ccccc1C(=O)NNC(=O)C(=O)Nc1ccc(C)cc1 | 59.6% (active)
CC(C)OC(=O)c1c(NS(=O)(=O)c2ccccc2)sc2c1CCCC2 | -18.4%
Cc1ccc(-c2csc3nc[nH]c(=S)c23)cc1C | -21.7%
COc1cccc2sc(Nc3nnc(-c4ccc(F)cc4)o3)nc12 | 13.1% (active)
Cc1cccc(NC(=O)CN2C(=O)S/C(=C\c3cccn3-c3cccc(C(=O)O)c3)C2=O)c1 | -27.2%
COC(=O)CC1C(=O)NCCN1C(=S)NC(=O)c1sc2ccccc2c1Cl (stereo unspecified) | -17.8%
CCCCOC(=S)NC(=O)c1sc2ccccc2c1Cl | 24.5% (active)
CCOc1ccccc1NC(=O)C(=O)CC(=O)c1ccc(OC)cc1 | -20.6%
CCOC(=O)Cc1csc(NC(=S)NC(=O)c2ccc(Cl)cc2)n1 | -26.4%
CCCCn1c(-c2csc(C(C)C)c2)n[nH]c1=S | -20.9%
COc1ccc(-n2c(=S)[nH]c3ccccc3c2=S)cc1 | -30.8%
O=c1c2ccc(Cl)cc2nc(-c2cccc(C(F)(F)F)c2)n1O | 66.5% (active)
C=CCNC(=O)c1onc(CSc2ccc(OC)cc2)c1C(=O)O | -35.4%

SMILES | signal change vs control minus 3*SD hit threshold (margin above threshold, higher = more increase)
CC(NC(=O)NC1CCCCC1)c1ccccc1 (stereo unspecified) | -8.9%
C=CCN(CC=C)C(=S)NC(=O)c1ccc(-c2ccccc2)cc1 | -9.3%
S=c1[nH]c(-c2cccs2)cn1-c1ccccc1 | -21.8%
COc1ccc(C(CC(=O)N2CCOCC2)c2c(O)cc(OC)cc2OC)cc1 (stereo unspecified) | -27.3%
O=c1c2cc(Br)ccc2nc(-c2cccc(Cl)c2)n1O | 45.7% (active)
Cc1ccc(C)c(NC(=S)NNC(=O)c2csc3c2CCC(C)C3)c1 (stereo unspecified) | -16.3%
O=C(Nc1cccnc1)c1cc(-c2cccs2)on1 | -26.5%
Cc1csc2c(N3CCCCC3)ncnc12 | -19.8%
O=C1c2cccc3cccc(c23)C(=O)C1(O)O | -20.6%
COc1ccccc1C(=O)NNC(=O)C(=O)NC(C)(C)C | -7.1%
CCCOc1ccc(-c2c(=O)n(O)c3ccccc3[n+]2[O-])cc1 | 29.7% (active)
Cc1cc(=S)nc(-c2ccccn2)[nH]1 | -18.7%
COc1ccc(C(=O)NNC(=O)C(=O)Nc2ccc(C)c(Cl)c2)cc1 | -14.1%
COc1ccc(-c2nc(=S)c3ccc4ccccc4c3[nH]2)cc1 | 32.2% (active)
C=CCNC(=S)NC(=O)c1ccc(C)c(Br)c1 | -26.8%
Cc1ccccc1NC(=S)NC(=O)c1cc(-c2ccccc2)nc2ccccc12 | -15.1%
COC(=O)CSc1nc(N2CCCCC2)c2c(c1C#N)CCCC2 | -8.9%
CCCCN1C(=O)/C(=C2/Sc3ccc(Cl)cc3N2CC)SC1=S | -39.8%
CCOC(=O)N1CCN(C(=O)CCn2c(=S)[nH]c3ccsc3c2=O)CC1 | -14.4%
COc1cc(OC)cc(C(=O)NC(=S)N(Cc2ccccc2)C(C)C)c1 | -1.3%
CCC(=O)NC(=S)NNC(=O)c1ccccc1[N+](=O)[O-] | -28%
Nc1nnc(SCC(=O)OCc2ccc(F)cc2)s1 | -40.4%
O=c1c(-c2ccccc2)nc(-c2ccccc2)cn1O | 27.1% (active)
O=C(NC(=S)N1CCc2ccccc21)c1ccccc1 | -2.8%
COc1ccc(NC(=O)C2CC3CCC2C3)c(OC)c1 (stereo unspecified) | -22.3%
